# Screening results from PubChem BioAssay.
# This is a sample that favours compounds with a hit; in the whole collection about 4% have one here.
# aDG glyco act – alpha-DG glycosylation activation; Pro5-aDG cells, alpha-DG glycosylation AlphaScreen (IIH6); 0% Pro5, 100% B10-LARGE cell signal; activation, % at 10 µM; hit rate 0.22% among 360,000; AID 624168;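 active means activation of at least 8% versus controls, or a plate z-score of at least 8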;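 further: Pro5 are CHO cells carrying HIG-tagged alpha-DG that lacks glycosylation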
# ADAM10 inh – inhibitors of human ADAM10; O14672; recombinant ADAM10, EDANS/DABCYL FRET peptide cleavage, 3 h; inhibition, % at 7 µM; hit rate 0.62% among 370,000; AID 720582;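 active means inhibition above a per-campaign cutoff equal to the mean of compounds falling between control-based bounds plus 3 SD, cut at about 20% in these data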;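 further: 0% = DMSO wells while the 100% control is not disclosed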
# ADAM17 inh – ADAM17 inhibition, QFRET primary screen; P78536; recombinant ADAM17, EDANS/DABCYL FRET peptide cleavage; inhibition, % at 6.95 µM; hit rate 0.83% among 370,000; AID 720648;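 active means inhibition above the mean of compounds lying between control limits plus 3 SD, set per campaign, cut at about 8.5% in these data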;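 further: 0% = DMSO-only wells as the low control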
# Target sequence (P78536 215-824 limits assumed): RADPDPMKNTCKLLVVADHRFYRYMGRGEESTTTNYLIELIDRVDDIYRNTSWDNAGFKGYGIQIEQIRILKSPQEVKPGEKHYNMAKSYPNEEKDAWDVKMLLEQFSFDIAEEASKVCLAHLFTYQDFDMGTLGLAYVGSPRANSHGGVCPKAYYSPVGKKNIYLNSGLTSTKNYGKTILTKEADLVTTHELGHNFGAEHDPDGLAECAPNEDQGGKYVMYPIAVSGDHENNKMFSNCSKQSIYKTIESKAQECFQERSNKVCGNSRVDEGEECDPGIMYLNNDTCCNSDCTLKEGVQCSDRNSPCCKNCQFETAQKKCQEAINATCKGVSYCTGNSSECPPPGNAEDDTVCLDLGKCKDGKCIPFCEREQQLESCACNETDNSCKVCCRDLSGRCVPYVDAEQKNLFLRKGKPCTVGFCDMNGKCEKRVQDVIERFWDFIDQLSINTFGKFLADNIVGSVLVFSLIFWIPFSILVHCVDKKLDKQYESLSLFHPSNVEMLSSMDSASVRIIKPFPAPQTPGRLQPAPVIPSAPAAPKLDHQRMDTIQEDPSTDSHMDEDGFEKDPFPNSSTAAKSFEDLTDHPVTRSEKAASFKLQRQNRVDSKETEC
# NR3A LBD binder – NR3A (human) ligand-binding domain modulation; AID 1259313; Tm shift relative to glycine control, % at 25 µM; NR3A LBD differential scanning fluorimetry, Tm shift; 0% = protein alone, 100% = glycine-bound protein; hit rate 2.5% among 340,000;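 active means melting temperature shift of at least 10% of the positive control shift, at one fixed dose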
# FAS TE block – FAS thioesterase (human) inhibition. P49327. recombinant FAS-TE, OMFH fluorogenic substrate, fluorescence endpoint. inhibition, % at 15 µM. hit rate 0.67% among 360,000. AID 602261;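 active means compounds whose normalised, plate-corrected inhibition of enzyme fluorescence in the single-dose primary screen is 50% or more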;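 further: 0% = DMSO with enzyme and 100% = substrate without enzyme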
# * = called active by the depositor; / = no result given.
SMILES,aDG glyco act,ADAM10 inh,ADAM17 inh,NR3A LBD binder,FAS TE block
CN1CCN(S(=O)(=O)c2ccc(-c3ccc(Cl)cc3)cc2)CC1,0,1,-1,3,1
O=C(NCc1nc(-c2ccc(C(F)(F)F)cc2)no1)Nc1ccc(OC(F)(F)F)cc1,0,-2,-1,36*,28
Cn1cccc1-c1cc(C(=O)N/N=C/c2ccc([N+](=O)[O-])cc2)[nH]n1,0,9,7,28*,0
CCOC(=O)c1c(-c2ccccc2)oc2ccc(O)cc12,0,-12,-7,-13,22
O=C(O)CCC(C(=O)O)N1C(=O)C2C3CCC(C3)C2C1=O (configuration not stated),0,-9,-6,/,-3
CN(C)c1oc(-c2ccc(OCc3ccc(Cl)cc3)cc2)nc1C#N,0,-5,-8,29*,2
COc1cc(/C=N/Nc2ncnc3sc4c(c23)CCC4)ccc1O,0,-12,-3,29*,2
O=C(N/N=C/c1cccc([N+](=O)[O-])c1)c1cc(-c2ccc3c4c(cccc24)CC3)n[nH]1,0,3,0,18*,4
COc1ccc(-c2cc(=O)c3c(O)cc(O)cc3o2)cc1,0,-4,-7,0,8
CCN(C[C@H]1N[C@@](CC)(C(=O)OC)[C@H]2C(=O)N(Cc3ccccc3)C(=O)[C@@H]12)C(=O)Nc1ccc(C(F)(F)F)cc1,0,-11,-3,0,-5
N=C1S/C(=C\c2cccc3ccccc23)C(=O)N1c1ccc(F)cc1,0,-3,-3,11*,3
Cn1ncc(Br)c1NC(=O)Nc1ccc(Cl)cc1,0,/,/,-5,0
Oc1ccc(C[C@H]2CNC(=S)N2CC2CCCN2C[C@H](Cc2ccc(O)cc2)N2C[C@H](Cc3ccc(O)cc3)N(CC3CCCCC3)C2=S)cc1 (some centres not stated),-1,22*,7,19*,-68
CS(=O)(=O)c1ccc([C@@H](O)[C@@H](CO)NC(=O)C(Cl)Cl)cc1,0,-6,-6,-1,-3
Cn1c(=O)cc(OCCCC(=O)NCCC2=CCCCC2)c2ccccc21,0,-5,-4,-6,3
O=c1oc2ccccc2cc1-c1csc(Nc2nc3c(F)cccc3s2)n1,0,-11,-2,23*,-4
Cn1cc(C(=O)N/N=C/C2=C(N3CCOCC3)C(=C\c3ccccc3)/CC2)ccc1=O,0,-17,-8,-2,-4
C[C@H]1CN([C@@H](C)CO)C(=O)Cc2cc(NC(=O)Nc3ccccc3)ccc2O[C@H]1CN(C)Cc1ccccc1,0,18,6,-22,7
CCOC(=O)c1sc(NC(=O)CSc2nccn2C)nc1C,0,-7,1,13*,-3
CCOC(=O)C1CCN(CC(O)COCc2ccccc2)CC1 (configuration not stated),0,-1,-1,14*,-2
O=C(N/N=C/c1ccccc1)C(O)c1ccccc1 (configuration not stated),0,-7,-2,2,-8
CC(C)(C)CC(C)(C)c1ccc(OCC(=O)N/N=C/c2ccc(S(=O)(=O)O)o2)cc1,0,-5,1,1,-6
CS(=O)(=O)OCCCCOS(C)(=O)=O,0,-9,-6,0,0
COc1ccc(NC(=O)NCCc2cccc(Cl)c2)cc1OC,0,1,1,16*,-4
Cc1scc(C(=O)N/N=C/c2ccc(OCC(C)C)cc2)c1C,0,5,5,8,25
SMILES,aDG glyco act,ADAM10 inh,ADAM17 inh,NR3A LBD binder,FAS TE block
O=C(O)c1ccccc1C=NNc1ccc([N+](=O)[O-])cn1,0,-8,-3,0,-5
O=C(CSCc1ccc(Cl)cc1)NN=C1CCCCCC1,0,10,3,1,-3
COc1ccc(N(C(=O)CCl)C(C(=O)NCCc2ccccc2)c2cccs2)cc1 (configuration not stated),-1,-7,1,10,63*
COc1cccc(-c2cnc(C(O)c3ccc(Cl)c(Cl)c3)[nH]2)c1 (configuration not stated),0,0,1,/,28
Cc1cccc(NC(=O)c2cc(-c3cc(C)ccc3O)n[nH]2)c1,0,-1,3,30*,-8
CS(=O)(=O)N(CC(=O)N1CCCC1)c1ccccc1Br,0,-14,2,-1,-4
COCCn1cc(-c2csc(N)n2)c2ccccc21,0,12,-4,-1,-24
CC1CCCCN1CCCNc1ccc(C(CC(N)=O)NC(=O)Cc2ccc(Br)cc2)cc1[N+](=O)[O-] (configuration not stated),0,-5,0,-2,3
O=C(NC1=N[C@@]2(C=C3CCCCC3n3c(=O)n(-c4ccccc4)c(=O)n32)CN1Cc1ccccc1)c1ccccc1 (some centres not stated),/,9,2,/,/
CC(C)n1cc(CN2CCC(C(=O)Nc3cccc(-c4cccc(Cl)c4)c3)CC2)cn1,8.6*,-7,-5,-3,-3
C=CC[C@@H](CC(=O)N(CCO)Cc1ccccc1)C(=O)N[C@@H](COC(=O)[C@@H](CC=C)Cc1ccc(F)cc1)Cc1ccccc1,2,23*,13*,-11,19
Cc1ccc(-c2n[nH]c(=S)n2/N=C/c2sccc2C)cc1,0,-2,-4,15*,-1
CCCc1c(C(=O)N/N=C/c2ccc(OC)c(OCc3ccccc3)c2)nnn1-c1nonc1N,1,6,1,37*,18
O=C(CSCc1c(F)cccc1Cl)NCc1cccnc1,0,-4,-1,12*,-9
COc1ccc(C(=O)COC(=O)c2ccccc2C(=O)N(C)c2ccccc2)c(OC)c1,0,-8,2,0,6
COc1cc(OC)c2ccc(=O)oc2c1C(CCN1CCCC1)c1ccc2c(c1)OCO2 (configuration not stated),0,-12,0,0,43
Cc1nc(NC(=O)/C=C/c2ccccc2)sc1C(=O)Nc1ccccc1Cl,0,-5,-3,-1,1
O=C(N/N=C/c1c[nH]c2ccc(Br)cc12)c1ccc2c(c1)OCO2,0,-3,-3,31*,18
CC1=C(C)CC(C(=O)Nc2cccc(Cl)c2)C(C(=O)O)C1 (configuration not stated),0,-7,-2,-1,-1
O=C(CCCN1C(=O)/C(=C/c2ccccc2Cl)SC1=S)NNC(=O)c1ccccc1,0,-4,-1,5,37
C/C(=N\N=C(/N)SC1CC(=O)N(c2ccc(Cl)c(Cl)c2)C1=O)c1cccs1 (configuration not stated),0,-3,-2,34*,44
Cc1ccc(S(=O)(=O)N(CCC#N)CCN2CCCC2)cc1,0,-1,2,4,-6
COc1ccccc1[C@@H]1C(c2cccc(Cl)c2)=NN(c2ccccc2)[C@H]1C(=O)N1CCOC1=O,0,/,/,-2,91*
